Assay results: ChEMBL document CHEMBL4513216, “Probing the Open Global Health Chemical Diversity Library for Multistage-Active Starting Points for Next-Generation Antimalarials” (ACS Infect Dis, 2020)
In all, about 69,000 compounds went through this assay and about 8,600 (12%) showed an effect of 50% or more. Shown is part of a subset that was picked to be rich in strong results.

What follows are molecules tested on Plasmodium berghei (assay: Screen against P. berghei liver stage (PbLuc), transformed with Luciferase, at 10uM). Settings: tested at 10 uM.
Type: functional, HepG2

SMILES	INHIBITION [%]
CS(=O)(=O)N1CCO[C@@H]2CCN(C(=O)c3cccs3)CC[C@H]21	31.9
CCC(=O)N1CCCc2c(cnn2C)C1	-5.452
CC(NC(=O)C1=NN(C)C(=O)CC1)c1cccc(Cl)c1 (stereo unspecified)	24.3
Cc1cc(F)ccc1-c1ccccc1CC1CNCCNC1=O (stereo unspecified)	71.2
CCN1CCCC(O)(CN(C)Cc2ccccc2F)C1 (stereo unspecified)	8.46
CCOC(=O)c1cnn(C2CCN(C(=O)CCC(C)C)CC2)c1N	38.3
CN1CCN(Cc2cnc3n2CCN(C(=O)c2ccccn2)C3)CC1	40.4
O=C(N1CCCC1)N1CCn2c(nnc2C2CCCN2)C1 (stereo unspecified)	27.5
CC(C)N1CCN(C(=O)c2[nH]nnc2Nc2ccccc2F)CC1	4.35
CC(C)CC(C)NC1CCN(c2cccc(-c3cscn3)c2)CC1 (stereo unspecified)	34.1
COCCOCCSc1nnc(Cc2ccccc2F)o1	6.88
Cn1cnc2c1CCN(CCCOc1ccc(S(C)(=O)=O)cc1)C2	49
Cc1ccc(C(=O)N2C[C@H](N3CCOCC3)[C@@H]3OCCC[C@@H]32)cn1	50.3
CCOC(=O)C1(NCC(=O)Nc2cc(C)ccc2OC)CCCC1	-35
c1cnc(N2C[C@H]3CCC[C@@H](CN4CCCC4)[C@H]3C2)nc1	9.97
O=C([C@@H]1COC[C@H]2CN(C3CCCC3)C[C@H]21)N1CCCCO1	40.5
O=C(c1cccc(F)c1)N1CCC2(CC1)CC(N1CCOCC1)C2	1.34
Cc1ccc(CN2CCC3(C2)C(=O)N(CC(N)=O)c2ccccc23)s1 (stereo unspecified)	32.5
Nc1nccnc1C1CN(C(=O)c2ccnnc2)CCO1 (stereo unspecified)	26.8
CN1CCc2[nH]cnc2C12CCN(C(=O)CCc1cccs1)CC2	31.9
O=C(NCCc1ccncc1)c1cccc(S(=O)(=O)NC2CC2)c1	-78.5
c1cc(-c2cscn2)cc(N2CCC(NCCc3cccs3)CC2)c1	75.5

SMILES	INHIBITION [%]
COc1ccc(Cl)cc1NCc1cc(C)on1	11.783
c1cnc(N2CCCC3(CCN(Cc4ccncc4)C3)C2)nc1 (stereo unspecified)	42.6
Cn1ccnc1C(=O)NC[C@@H]1OC[C@H]2CN(CC3CC3)CC[C@H]21	20.4
CC(C)c1nc(C(=O)N2CCOCC2CC(=O)c2ccco2)cs1 (stereo unspecified)	37.4
c1cncc(NCCNC2CCSC2)c1 (stereo unspecified)	29.7
O=C(CCc1nnc(-c2ccsc2)o1)NCC1CCN(C2CC2)C1 (stereo unspecified)	-6.04
CCOC(=O)[C@H]1[C@@H](O)C(=O)N(C)C12CCN(C(=O)OCC)CC2	20
CCN1CC2(CC1=O)CN(C(=O)COC)CCN(S(C)(=O)=O)C2 (stereo unspecified)	63
CCOCc1ncn2c1CN(C(=O)Nc1ccc(CC)cc1)CC2	-9.26
CCc1nccn1C1CCCN(C(=O)Cc2cn3ccsc3n2)C1 (stereo unspecified)	-23.9
CCc1ccccc1CNC(=O)CNC(=O)C(C)(C)C	-11.5
CS(=O)(=O)Nc1ccc(CNC(=O)CN2CCc3ccccc32)cc1	16.6
CN(C)CCNC(=O)Cc1cccc(I)c1	1.75
CCc1cccc(NC(=O)CCN2CC=C(c3cnn(C)c3)CC2)c1	0.348
Cc1nn(C)c(Cl)c1C1CCCN1C(=O)c1ccncc1 (stereo unspecified)	38.5
COc1ccc2c(c1)CCCN2C(=O)CN1CCOC(CN(C)C)C1 (stereo unspecified)	3.68
O=C(CN1CCc2sccc2C1)Nc1nccs1	-41.6
Cc1nnc2n1CCN(CCOc1cccc(C#N)c1)C2	44.1
COc1ccc(CN2CC(O)CN(C(=O)CC(C)C)CC2=O)cc1 (stereo unspecified)	19.2
CN1CCN(Cc2cnc3n2CCN(C(=O)c2cnccn2)C3)CC1	20.6
O=C(C1CC1)N1CC[C@@H]2[C@H](CC1)N(Cc1cccnc1)CCS2(=O)=O	-49.8
O=C([C@H]1COC[C@H]2CN(CC3CC3)C[C@H]21)N1CCOCC1	60

SMILES	INHIBITION [%]
COc1cccc(CC(=O)N2CCCN(c3ccnc(C)c3)CC2)c1	-1.25
CN(C)c1nc2ncc(Cl)cc2cc1C#N	-8.35
Cc1ccccc1OC1CCN(CC(=O)Nc2ccn(C)n2)CC1	15.1
Cc1nnc(CNC(C)c2cc(C)c(F)c(C)c2)s1 (stereo unspecified)	36.2
Cc1cccc(CN2C[C@@H]3CCCO[C@@H]3[C@H](Nc3ccccn3)C2)n1	25.3
Cc1cc(C)n(CC2CN(Cc3cccc(C#N)c3)CCO2)n1 (stereo unspecified)	-8.11
O=C1CC2(CCN(Cc3ccc(Cl)s3)C2)C(=O)N1 (stereo unspecified)	61.6
Cc1cc2nc(C(C)C)cc(NCCc3cccn3C)n2n1	39.5
CCn1ncc2c1C(COC)CN(c1ncc(F)cn1)C2 (stereo unspecified)	-7.24
Cc1nnc(CN2CCCC2c2ccsc2)o1 (stereo unspecified)	53.9
COCCC(=O)N1CCCC1c1nc(O)cc(-c2ccccn2)n1 (stereo unspecified)	35.2
Cc1ccc(-c2snnc2C(=O)NCCCO)cc1	-19.7
COc1cc(CN2CCn3c(CO)nnc3C2)ccc1OC(C)C	35.2
c1cc(CN2CCOCC3(CCN(C4CCOCC4)C3)C2)ccn1 (stereo unspecified)	52.2
Cc1ccc(-c2cccc(-c3ccn(CCN4CCCC4)n3)c2)nn1	46.8
CCOCC1CN(C(=O)Cc2ccccn2)Cc2cnn(C)c21 (stereo unspecified)	-45.8
Cc1ccc(CNC(C)c2ccc(N3CCN(C)CC3)c(F)c2)o1 (stereo unspecified)	-11
CC(C)(C)n1nc(C2CC2)cc1C(=O)NC1CCN(CC(N)=O)CC1	56
Cc1ccc(CN(CCCn2ccnc2)Cc2c(F)cccc2F)s1	94.1
O=C(NCc1ccc2[nH]c(=O)[nH]c2c1)c1ccc(CN2CCCC2)o1	56.2
CC(C)CN1C(=O)C2(CCN(Cc3ccoc3)C2)c2ccccc21 (stereo unspecified)	23.3
CN1CC(=O)N(c2ccccc2)CC12CCN(Cc1cccnc1)C2 (stereo unspecified)	8.47

SMILES	INHIBITION [%]
Cc1nc(C)n(CC2CCCN(CCCc3ccccc3)C2)n1 (stereo unspecified)	44.3
Cc1nccn1CCCNc1ccc(Cl)c(C#N)n1	-9.39
O=C(CN1CCOc2ccccc2C1)N1Cc2cnn(CCO)c2C1	71.5
CN(C)S(=O)(=O)N1C[C@@H]2COC[C@]2(COc2ccccn2)C1	11.5
COc1ccc(-c2cccc3c2OC(CN)C3)cc1F (stereo unspecified)	47.1
Cc1n[nH]c(C)c1CNC(=O)N(Cc1ccccc1)CC(C)(C)O	68
CCC1c2ccsc2CCN1C(=O)NCc1ccnc(N(C)C)c1 (stereo unspecified)	-0.44
CCc1ncc(CN2C[C@@H]3CC[C@H]2CN(C(=O)C2CCC2)C3)cn1	62.6
Cc1cccc(C)c1-c1cc(NCCO)nc2[nH]ccc12	45
O=C(NCCCc1nc(=O)[nH][nH]1)Nc1ccc(Cl)cc1	23.9
Cc1nc(CN2CCCC2Cn2cncn2)no1 (stereo unspecified)	34.95
c1ccc(C2=NOC3(CCN(Cc4c[nH]c5ccccc45)CC3)C2)cc1	63.1
Cc1ccccc1C(=O)CN1C(=O)c2ccccc2CS1(=O)=O	10.1
Cn1ccnc1CN1CCC2(CC1)COC2	61.3
O=C(c1cnccn1)N1CCCC2(CCN(Cc3ccsc3)CC2)C1	-67.6
COCCn1c(-c2cccc(OC)c2)cnc1NC(=O)NC(C)C	18.4
CCS(=O)(=O)N1CCCN(CCCOC)CC1	63
COc1ccccc1C(=O)Nc1c(F)c(C(=O)NC2CCCC2)nn1C	4.48
CN(C)[C@@H]1CCN(C(=O)C2CCOCC2)[C@H]1Cc1ccncc1	0.804
O=C(NC1(c2nnn(CC3CC3)n2)CCCC1)c1ccccc1	42
COc1ccc(C(C)N2CCC(CNC(C)=O)CC2)cc1Cl (stereo unspecified)	70.3
CC(C)(C)c1cnc(CN2CCC(NC(=O)Nc3ccccc3)CC2)o1	39.4

SMILES	INHIBITION [%]
CNC(=O)[C@@H]1C[C@H](n2cc(-c3ccc(Cl)cc3)nn2)CN1	30.3
CN(C)c1ncc2c(O)nc(C3CCNCC3)cc2n1	-9.51
CCn1nc2c(cc1=O)CN(CC(=O)Nc1nc(C)c(C)s1)CC2	-0.188
c1cnc(N2CCOCC3(CNCCO3)C2)nc1 (stereo unspecified)	22.2
C1CC(CO[C@@H]2CC[C@H]3[C@H]2OCCN3CC2CCOCC2)CCO1	7.31
COc1cc(-c2nc3c([nH]2)CCCNC3=O)ccc1OC(C)C	-125
NC(=O)CC1CCN(Cc2ccccc2OCC(F)(F)F)CC1	16.1
CN(C)C(C(=O)NCc1cc(C(C)(C)C)n[nH]1)c1ccc(F)cc1 (stereo unspecified)	50.2
Cc1ccc2c(n1)N(CCN(C)C)CCN(C(=O)N1CCOCC1)C2	18.3
Cc1ncc(CNCC2CCC(C(N)=O)CC2)n1-c1ccccc1 (stereo unspecified)	30.8
O=C(OCC1CCCN1)c1cccc(NC(=O)c2ccco2)c1 (stereo unspecified)	-142
COCCC1(CO)CCCN(C(=O)CCC(F)(F)F)C1 (stereo unspecified)	-1.49
Cc1ccccc1N1CCCN(C(=O)CC2CN(C(C)C)CCO2)CC1 (stereo unspecified)	60.3
CNCC1CCC(c2cc(CN(C)S(=O)(=O)N(C)C)n(C)n2)CC1 (stereo unspecified)	44.3
COc1ccc(-c2cc3nc([C@H](C)NC(=O)C4CC4)nn3cn2)cc1	-5.71
Nc1nc(CNc2nccc(CCC(F)(F)F)n2)cs1	32.7
NC(=O)CS(=O)(=O)Cc1csc(-c2ccccc2)n1	46.6
Cc1ccc(C(NC(=O)Cn2cc(C3CC3)nn2)C2CC2)cc1 (stereo unspecified)	8.08
